Screening results: PubChem BioAssay, National Center for Advancing Translational Sciences (NCATS)
Most compounds without a hit are left out; they make up all but 6% or so of the library.
D1 antag: antagonists of human D1 dopamine receptor. HEK293 TREx D1 cells, calcium flux, dopamine EC80; active compounds read low. activity change, negative = inhibition, % at 10 µM. 360,000 compounds, 3.2% hits. AID 504652; in the data active means activity change below about -30%; further: on the % scale 0 is the no-effect control and ±100 the full control effect
Target sequence (P21728 whole entry, looked up): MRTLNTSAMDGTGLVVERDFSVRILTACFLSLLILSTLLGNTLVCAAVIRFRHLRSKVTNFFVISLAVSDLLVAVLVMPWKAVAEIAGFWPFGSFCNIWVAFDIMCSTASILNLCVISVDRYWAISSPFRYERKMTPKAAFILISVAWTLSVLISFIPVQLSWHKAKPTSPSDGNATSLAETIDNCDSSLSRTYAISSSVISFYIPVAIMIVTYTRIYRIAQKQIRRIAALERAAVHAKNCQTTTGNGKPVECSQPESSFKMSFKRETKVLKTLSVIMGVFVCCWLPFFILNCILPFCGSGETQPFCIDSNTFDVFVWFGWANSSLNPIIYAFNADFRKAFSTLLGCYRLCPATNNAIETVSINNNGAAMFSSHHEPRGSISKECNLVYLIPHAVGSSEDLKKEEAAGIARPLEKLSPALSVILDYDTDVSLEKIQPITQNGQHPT
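Tetracycline-induced HEK293 T-REx cells with force-coupled D1 receptor were loaded with a no-wash calcium dye. Compound was added after a 10 s baseline and read kinetically for 180 s; EC80 dopamine was then added and calcium flux followed another 180 s.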
D1 potentiator: enhances dopamine response at the human D1 receptor; P21728; HEK293 TREx D1 cells, calcium flux, dopamine EC20 potentiation; potentiation, % at 10 µM; 360,000 compounds, 0.036% hits; AID 504651; in the data active means potentiation above about 30%; further: 0% is about no effect
DRD3 antagonist: blocks the human D3 dopamine receptor; max response, negative = inhibition, %; D3R cells, DiscoveRx beta-arrestin luminescence, antagonist mode; active compounds read low; 360,000 compounds, 2.5% hits; in the data active means max response below about -50%; inconclusive means no clear call, values can overlap the other calls; further: on the % scale 0 is the no-effect control and ±100 the full control effect
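Cells plated overnight at 1500 cells/well, then exposed to library compounds with dopamine controls for 90 minutes at 37 degrees C. DiscoveRx reagent added for 30–60 minutes at room temperature; luminescence read, quantitative HTS format.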
D1 agonist: human D1 receptor agonism. P21728. HEK293 T-REx D1 cells, calcium flux, agonist mode. activation, % at 2 µM. 360,000 compounds, 1% hits. AID 504660; in the data active means activation above about 30%; further: 0% is about no effect
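Agonism was scored from calcium flux recorded over 180 s (1 read/s) after pintool compound addition, following a 10-cycle baseline. Cells were inducible force-coupled HEK293 TREx D1, plated overnight at 30 C and loaded with no-wash calcium dye.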
D3 ag: agonists of human D3 dopamine receptor; 410,000 compounds, 0.58% hits; P35462; max activation, %; D3R DiscoveRx beta-arrestin cells, luminescence, 90 min; AID 652048; in the data active means max activation above about 30%; further: 0% is about no effect
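Agonist mode: compounds and dopamine controls were applied to plated cells for 90 min at 37 degrees C after an overnight attachment at 1500 cells/well. Luminescent read-out followed 30 - 60 minutes at room temperature with DiscoveRx detection reagent.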
* = called active by the depositor; u = inconclusive; x = no result given.

SMILES	D1 antag	D1 potentiator	DRD3 antagonist	D1 agonist	D3 ag
CC1=C(C(=O)Nc2ccc(Cl)cc2)C(C(C)C)n2nc(SCc3ccc(Cl)cc3)nc2N1 (stereo not drawn)	-7	0	x	1	-10
O=C(c1ccncc1)c1ccc(N2CCN(C3CC(=O)N(Cc4cccs4)C3=O)CC2)cc1 (stereo not drawn)	-39*	-5	10	13	-2
CCOC(=O)c1cc(-c2ccccc2)n(-c2cccc(C(=O)N(CC)c3ccccc3)c2)c1C	-7	-3	x	2	-20
C=CCOc1ccc(/C(O)=C2/C(=O)C(=O)N(CCCn3ccnc3)C2c2ccco2)cc1 (stereo not drawn)	-15	10	0	-1	-1
CCCn1c2ccccc2c2cnn(CC(=O)NCCCN3CCCCC3)c(=O)c21	-2	0	-29	-1	-17
O=C(CCCc1nc(-c2ccc(Cl)cc2)no1)NCC1CCCO1 (stereo not drawn)	-19	-5	7	8	34*
Cc1ccc(OCC(=O)O/N=C(\N)c2ccncc2)c(C)c1	-31*	x	16	7	26
O=C(NCCN1CCN(c2cccc(Cl)c2)CC1)Nc1ccccc1	-6	-4	-91*	7	-4
NC(=O)CSC1=Nc2ccccc2C2=NC(c3ccccc3)C(=O)N12 (stereo not drawn)	1	-12	-7	3	5
Cc1cc(NC2CCCCC2)nc(NCc2ccccc2)n1	3	-4	-12	55*	-12
O=[N+]([O-])c1ccc(-c2ccc(/C=N/Nc3nc(N4CCCC4)nc(N4CCCC4)n3)o2)cc1	18	-2	48	76*	22
Cc1ccccc1CNC(=O)Nc1ccc(Cl)cc1	-46*	-6	-1	4	-4
COc1cc(NS(=O)(=O)c2ccc(-c3cc(C)no3)cc2)cc(OC)c1	-18	-3	x	22	4
OCCCn1c(C2CCCN2c2nc(-c3ccc(F)cc3)cs2)nc2cc(Cl)c(Cl)cc21 (stereo not drawn)	x	x	-56*	x	-44
Cc1c(C(=O)N/N=C/c2ccc(-c3ccccc3[N+](=O)[O-])o2)sc(N)c1C#N	-62*	-10	-9	0	-4
O=C(Nc1ccc(F)cc1)C1CCN(S(=O)(=O)c2ccc3c(c2)CCCN3C(=O)C2CCC2)CC1	-22	-6	x	0	-7
CCCC(=O)Nc1nnc(SCc2cc(=O)n3cccc(C)c3n2)s1	9	2	x	6	-5
COc1ccccc1Nc1nc(N)nc(CN2CCC(Cc3ccccc3)CC2)n1	-13	-10	-59*	15	-4
CCC1CCCCN1C(=O)Cn1c(=O)n(-c2ccc(Cl)c(Cl)c2)c(=O)c2c(C)c(C(=O)N(C)C)sc21 (stereo not drawn)	-34*	0	x	0	-6
Cn1c(-c2ccsc2)c(-c2cccs2)c2cc(-c3ccc4cc[nH]c4c3)ccc21	x	-1	74	0	6
Cc1cc(C)nc(NS(=O)(=O)c2ccc(NC(=O)c3nc(SC(C)C)ncc3Cl)cc2)n1	-9	2	x	4	3
COc1cccc(N2CCN(C(=O)c3cnn(-c4ccccc4Cl)c3C3CCN(C(=O)OC(C)(C)C)CC3)CC2)c1	-49*	-5	x	1	-5
CN1CCN(NC(=O)c2cn(-c3ccccc3)nc2-c2cccc(Br)c2)CC1	-33*	-10	-11	14	-6
O=C(Nc1ccc(Br)cc1)Nc1ccccc1Cl	-41*	-3	34	11	2
O=C(c1cc2cc(F)ccc2[nH]1)N1CCN(Cc2ccc3c(c2)OCO3)CC1	-14	2	-86*	1	-13
SMILES	D1 antag	D1 potentiator	DRD3 antagonist	D1 agonist	D3 ag
CCOC(=O)N1CCc2c(sc3c2C(=O)NC(c2ccc(N(C)C)cc2)N3)C1 (stereo not drawn)	2	3	x	9	-8
Cc1cccc(C(=O)NC2CCN(C#N)CC2)c1	-15	2	x	-1	x
O=C(CCn1c(=O)c2cccn2c2cccnc21)NCCCN1CCN(c2ccc(F)cc2)CC1	x	x	-67*	x	-4
COc1ccccc1NC(=O)c1cccc(S(=O)(=O)N2CCOCC2)c1	1	4	-52*	0	3
CCN1/C(=C/C=C/c2oc3ccc4ccccc4c3[n+]2CC)Oc2ccc3ccccc3c21	2	-3	-23	93*	-6
O=C(O)CCc1cc(F)c(S(=O)(=O)N2CCN(S(=O)(=O)c3ccc4c(c3)OCCO4)CC2)cc1F	12	2	x	1	x
CC1CCOC2(O1)C(=O)N(CN1CCN(c3ccccc3F)CC1)c1ccccc12 (stereo not drawn)	x	x	-54*	x	-8
Cc1cccc(N2CCN(C(=O)Cn3c(=O)c4cccn4c4ccc(F)cc43)CC2C)c1 (stereo not drawn)	5	-3	x	7	-10
C=CCc1ccc(OCC(O)CN2CCN(c3ccccc3OC)CC2)c(OC)c1 (stereo not drawn)	-10	-7	-103*	11	-9
O=C(CCNS(=O)(=O)c1ccc2c(c1)CCN2C(=O)C1CC1)Nc1ccc(OC(F)(F)F)cc1	1	-6	x	1	-4
CCOC(=O)c1c(C)[nH]c(C)c1S(=O)(=O)NCC(=O)Nc1cccc(Cl)c1	-1	1	x	2	-17
Cc1csc2nc(COC(=O)c3ccccc3NC(=O)c3cccc(Br)c3)cc(=O)n12	-53*	2	x	0	14
O=C(O)c1nn(-c2cccc(Cl)c2)c(=O)cc1O	-44*	-4	13	1	3
Cc1cc(N2CCN(c3cccc(C)c3C)CC2)n2nc(C)c(-c3ccc(Cl)cc3)c2n1	-6	0	x	0	1
Cc1cccc(N2CCN(Cc3nc(-c4cccc(Cl)c4)oc3C)CC2)n1	20	0	u	1	-12
CCN(CC)c1ccc(S(=O)(=O)Nc2cc(Cl)ccc2Cl)cc1NC(=S)NC(=O)C1CCCC1	-32*	-5	-3	2	-2
N#Cc1ccccc1S(=O)(=O)N1CCN(C(=O)Cc2coc3cc(O)ccc23)CC1	-43*	-7	u	1	-6
COc1cn(CC(=O)Nc2c(C)cc(C)cc2C)c(CN2CCCCC2)cc1=O	8	-1	x	-1	-3
CCNC(=S)NNC(=O)c1cc(-c2cccc(OC)c2)nc2ccccc12	-2	-3	7	2	-1
O=C(c1ccccc1Cl)N(C(=O)c1ccccc1Cl)c1nccc(-c2cccs2)n1	-5	4	11	2	1
C=CCc1cc(OC)ccc1OCCOCCN1CCc2ccccc2C1	-43*	-11	-88*	11	-24
O=C(CCCN1CCC(C(O)c2ccc(F)cc2)CC1)c1ccc(F)cc1 (stereo not drawn)	x	x	-80*	x	-16
CCOc1ccccc1N1CCN(Cc2cnc(-c3ccccc3)[nH]2)CC1	-3	-11	-94*	9	-16
Cc1ccc(C)c(OCCC(=O)OCC(=O)Nc2ccc(C)c(S(=O)(=O)N3CCCCC3)c2)c1	-32*	-16	22	14	4
